NPC1 promoter act: activators of NPC1 promoter. Huh7 NPC1 promoter luciferase reporter, 24 h. Potency, µM (top dose mostly 9.22 µM), usual class: activators. actives 2.4% (n = 320,000); also: nearly all actives have a fitted effect of over 60% in size
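Stably transfected Huh7 (NPC1 promoter→luciferase), 1500 cells/well in Opti-MEM + 10% FBS, 2 h settle, then compound 24 h at 37 °C. Luminescence after 10 min with Amplite reagent.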
Rab9 prom act: Rab9 promoter activation. Huh7 Rab9 promoter-luciferase reporter, luminescence, 24 h. Potency, µM (doses to about 9.22 µM), actives largely listed as activators. actives 2.8% (n = 320,000); also: nearly all actives have a fitted effect of over 60% in size
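Measured in stably transfected Huh7 cells bearing a Rab9 promoter–luciferase construct: 24 h compound treatment at 37 °C, followed by luminescence detection.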
ELG1 genotoxic: induces genotoxicity in HEK293T cells with luciferase-tagged ELG1; actives 1.3% (n = 330,000); AID 504466; Potency, µM (top dose mostly 46 µM), usual class: activators; HEK293T ELG1-luciferase reporter, luminescence, 16 h; also: nearly all actives have a fitted effect of over 60% in size
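Reporter readout depends on ELG1 protein level, which increases with genetic stress. After 16 hr compound exposure at 37 °C, luciferase activity was quantified using ONE-Glo.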
FLuc counter: counter-screen for miR-21 project: firefly luciferase inhibitors or activators; P08659; purified FLuc, Km substrates, luminescence inhibition; Potency, µM (titrated, usually from 57.5 µM), hits mostly inhibitors; actives 6.9% (n = 360,000); AID 588342; also: nearly all actives have a fitted effect of over 55% in size
Target sequence (P08659 whole entry, looked up): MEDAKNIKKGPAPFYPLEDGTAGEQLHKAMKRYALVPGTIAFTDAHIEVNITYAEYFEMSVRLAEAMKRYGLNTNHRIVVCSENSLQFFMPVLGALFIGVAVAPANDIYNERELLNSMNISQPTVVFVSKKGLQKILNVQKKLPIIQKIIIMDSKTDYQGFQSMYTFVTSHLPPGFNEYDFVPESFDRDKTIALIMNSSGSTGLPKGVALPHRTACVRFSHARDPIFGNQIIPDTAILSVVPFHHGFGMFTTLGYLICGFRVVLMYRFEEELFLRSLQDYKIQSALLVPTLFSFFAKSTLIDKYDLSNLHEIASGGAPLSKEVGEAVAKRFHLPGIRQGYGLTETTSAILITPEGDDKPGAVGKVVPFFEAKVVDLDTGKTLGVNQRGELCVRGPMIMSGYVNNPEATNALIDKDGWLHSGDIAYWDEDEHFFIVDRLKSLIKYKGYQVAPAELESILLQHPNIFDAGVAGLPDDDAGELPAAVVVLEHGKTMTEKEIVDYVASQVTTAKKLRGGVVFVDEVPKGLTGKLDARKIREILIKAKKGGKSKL
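Biochemical qHTS of compounds, final roughly 60 µM downward over six points, against 10 nM purified firefly luciferase using Km concentrations of substrates (10 uM D-luciferin, 10 uM ATP) in Tris acetate pH 7.5 buffer; luminescence output.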
ELG1 DNA repair: blocks ELG1-dependent DNA repair in HEK293T cells; actives 2.3% (n = 330,000); HEK293T ELG1-luciferase reporter, luminescence, 16 h; DNA damage induced by 5-fluorouridine; Potency, µM (titrated, usually from 46.1 µM), usual class: inhibitors; also: nearly all actives have a fitted effect of over 55% in size
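In this reporter screen, reduction of luminescence relative to DMSO vehicle indicated activity. Compounds and 5-fluorouridine were added together to 2,000 cells per well, incubated for 16 hr at 37 °C, then developed with ONE-Glo.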
SMN2 splice up: SMN2 splice variant enhancement. HEK293 SMN2-luciferase splicing reporter, luminescence, 30-36 h. Potency, µM (top dose mostly 46.1 µM), most hits filed as activators. actives 2.8% (n = 210,000). AID 1458; also: nearly all actives have a fitted effect of over 55% in size
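qHTS luciferase splicing reporter: luminescence rises when SMN2 exon 7 is included in transfected HEK293 cells. Compound exposure lasted 30-36 h at 37C, with 4.5 mM final sodium butyrate as control, followed by a ONE-Glo read.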
Each line names hits and unclear results; the compound was inactive in the other large screens; ! = repeats disagree. Sampled rows, rich in hits. Any-hit rate of the full collection: about 9.3%. Calls follow the shape of the dose curve; as a rule, active = well fitted curve in the direction sought with a large enough effect; inconclusive = small, poorly fitted or top-dose-only effect, or another doubt; inactive = no such curve, though single readings can be large; an effect the other way counts as inactive or inconclusive.

COc1ccc(S(=O)(=O)N2CCN(C(=O)c3cc(-c4ccc(Br)cc4)n[nH]3)CC2)cc1OC	ELG1 DNA repair 23µM (no result: SMN2 splice up)
Cc1ccc(C(=O)N2CCN(c3ccc(NC(=O)c4cc(C)cc(C)c4)cc3)CC2)cc1	none (no result: SMN2 splice up)
O=C(OCCOc1cccc(Cl)c1)c1cc(S(=O)(=O)N2CCCCC2)ccc1N1CCOCC1	ELG1 genotoxic inconclusive, ELG1 DNA repair 5.2µM (no result: SMN2 splice up)
Cc1cc(C(=O)Nc2ccc(Cl)cc2)c2c(C)nn(-c3ccccc3)c2n1	none (no result: NPC1 promoter act, Rab9 prom act, ELG1 genotoxic, ELG1 DNA repair, SMN2 splice up)
Cc1ccccc1OCCn1cc(C(=S)N2CCN(C)CC2)c2ccccc21	FLuc counter inconclusive
O=C(CCc1ccc(Oc2cc([N+](=O)[O-])cc([N+](=O)[O-])c2)cc1)N1CCCCC1	ELG1 DNA repair 13µM
Cc1ccc2[nH]c(=O)c(CN(C)C(=O)c3cccs3)cc2c1	ELG1 DNA repair inconclusive
Cc1ccc(OCC(=O)Nc2ccc3c(c2)CCC3)c([N+](=O)[O-])n1	ELG1 genotoxic inconclusive, FLuc counter 26.9µM, ELG1 DNA repair inconclusive
COc1ccccc1CCNC(=O)C(=O)Nc1cc2c3c(c1)C(C)C(=O)N3CCC2 (stereo unspecified)	none (no result: SMN2 splice up)
N#C/C(=C\Nc1ccc2c(c1)OCCO2)c1nc2ccccc2[nH]1	NPC1 promoter act inconclusive, Rab9 prom act inconclusive, FLuc counter 15µM, ELG1 DNA repair inconclusive
CC(=O)Nc1ccc2oc(C)nc2c1	none (no result: SMN2 splice up)
N#Cc1c(N2C(=O)c3ccc(C(=O)O)cc3C2=O)sc2c1CCCC2	FLuc counter inconclusive (no result: SMN2 splice up)
COCCN(CCOC)c1nc(-c2ccc(Cl)cc2)nc2ccccc12	ELG1 DNA repair inconclusive (no result: SMN2 splice up)
CCCOc1ccc(C(=O)C(CN2CCCC2)c2ccccc2)cc1 (stereo unspecified)	ELG1 DNA repair 18µM
O=C(/C=C/c1ccco1)Nc1sc2c(c1C(=O)O)CCC2	NPC1 promoter act 3.5µM, Rab9 prom act inconclusive, FLuc counter 13µM, ELG1 DNA repair inconclusive, SMN2 splice up 28µM
CCOC(=O)c1c(NC(=O)c2cccs2)sc2c1CC(C)(C)OC2	ELG1 DNA repair 9.2µM
CC1CN(C(=S)Nc2ccc(Cl)cc2)CC(C)O1 (stereo unspecified)	none (no result: SMN2 splice up)
O=C(CSc1nnc(Cn2nnc3ccccc32)o1)Nc1cccc(Cl)c1	none
COc1cc(C(=O)Nc2sc3c(c2C(=O)O)CCC(C)C3)cc(OC)c1OC (stereo unspecified)	ELG1 DNA repair 2.9µM (no result: SMN2 splice up)
COc1cc(NC(=O)COC(=O)c2ccc(C)c(S(=O)(=O)N3CCCCC3)c2)c(C)cc1[N+](=O)[O-]	ELG1 DNA repair 8.2µM
Cc1ccc(C(=O)NC2CCC(C)CC2)s1 (stereo unspecified)	NPC1 promoter act 0.89µM, Rab9 prom act 0.4µM, ELG1 genotoxic inconclusive, FLuc counter inconclusive, ELG1 DNA repair inconclusive (no result: SMN2 splice up)
Nc1cc(-c2ccccc2)ccc1O	FLuc counter 24µM, ELG1 DNA repair 8.2µM!
CCc1ccc(NC(=O)C[n+]2cc(-c3ccc(C)cc3)n3c2CCC3)cc1	ELG1 DNA repair 12µM (no result: SMN2 splice up)
COc1ccc(CN(C)C(=O)c2ccc(Oc3ccccc3)cc2)cc1F	ELG1 DNA repair inconclusive (no result: SMN2 splice up)
N#Cc1ccc(-c2cccnc2)nc1SCC(N)=O	none (no result: SMN2 splice up)
Nc1nc2c(s1)COc1ccccc1-2	FLuc counter inconclusive, ELG1 DNA repair inconclusive (no result: SMN2 splice up)
CCn1c(CSc2nc3ccccc3s2)nc2ccccc21	FLuc counter 24µM
CCN(CC)S(=O)(=O)c1ccc(C(=O)Nc2cc(C)on2)cc1	none (no result: SMN2 splice up)
O=C(O)CN1C(=O)/C(=C\c2cccc(OC(=O)c3ccco3)c2)SC1=S	FLuc counter 24µM (no result: SMN2 splice up)
CCOc1ccc(-c2cccc(NS(=O)(=O)c3ccc(Cl)s3)c2)nn1	FLuc counter 15µM (no result: NPC1 promoter act, Rab9 prom act, ELG1 genotoxic, ELG1 DNA repair, SMN2 splice up)
CCCCC(=O)Nc1ccc2c(c1)nc1n2CCSC1	NPC1 promoter act 3.55µM, Rab9 prom act 3.55µM, ELG1 genotoxic 7.31µM, FLuc counter 23.9µM, ELG1 DNA repair inconclusive, SMN2 splice up inconclusive
NC(=O)c1ccccc1NS(=O)(=O)c1ccccc1	SMN2 splice up inconclusive
CC(C)c1ccc(NC(=O)COc2ccc(C3SCCS3)cc2)cc1	none (no result: SMN2 splice up)
Cc1[nH]c2ccc(C(=O)OCC(=O)Nc3cccc(S(N)(=O)=O)c3)cc2c1C	FLuc counter 17µM, ELG1 DNA repair inconclusive (no result: SMN2 splice up)
COC(=O)c1ccc(-c2ncc(-c3cccc4ccccc34)o2)cc1	NPC1 promoter act inconclusive, Rab9 prom act 1.78µM, FLuc counter inconclusive, ELG1 DNA repair inconclusive, SMN2 splice up 11.2µM
CCNS(=O)(=O)c1ccc2nc(NC(=O)c3cccnc3)sc2c1	Rab9 prom act inconclusive, FLuc counter 21µM
COC(=O)CC(=O)CSc1nc(C)cc(C)c1C#N	none
O=C(NCc1ccco1)c1cc2c(s1)CCCCC2	NPC1 promoter act 4µM, Rab9 prom act 1.6µM, ELG1 genotoxic 12µM, FLuc counter 13µM, ELG1 DNA repair inconclusive, SMN2 splice up 14µM
CCOC(=O)c1n[nH]c2ccccc12	none
Cc1ccc(NC(=O)c2ccoc2C)cc1C	NPC1 promoter act inconclusive, Rab9 prom act 2.8µM, ELG1 genotoxic inconclusive, FLuc counter inconclusive, ELG1 DNA repair inconclusive, SMN2 splice up 16µM
COc1ccc(-c2coc3cc(O)ccc3c2=O)cc1	SMN2 splice up 11µM (no result: NPC1 promoter act, Rab9 prom act, ELG1 genotoxic, FLuc counter, ELG1 DNA repair)
O=C(Nc1nc2c(s1)CCCC2)c1cc(-c2ccccc2)nc2ccccc12	FLuc counter inconclusive
CCOC(=O)N1CCN(S(=O)(=O)c2cc(OCC(=O)NC3CCCCC3)c(C)cc2Cl)CC1	ELG1 DNA repair 18µM
COc1ccc(CCNC(=O)CCC(=O)Nc2nnc(C(C)C)s2)cc1OC	none
O=C(NCCO)c1cc2c(s1)CCC2	none
C/C(=N\NC(=O)c1ccncc1)c1cccc(NC(=O)c2ccc(Cl)s2)c1	FLuc counter 19µM, ELG1 DNA repair inconclusive (no result: SMN2 splice up)
Cn1c(-c2ccccc2)cnc1SCc1nc2ccccc2c(=O)[nH]1	NPC1 promoter act 2.8µM, Rab9 prom act 1.4µM, ELG1 genotoxic 2.1µM, FLuc counter 6µM, ELG1 DNA repair inconclusive, SMN2 splice up 2.5µM
Cc1ccc(/C=C2/Sc3ccccc3N(CC(=O)NCC3CCCO3)C2=O)cc1 (stereo unspecified)	FLuc counter inconclusive (no result: SMN2 splice up)
COc1ccc2cc(CCOC3CCCCO3)ncc2c1 (stereo unspecified)	NPC1 promoter act 0.32µM, Rab9 prom act 0.5µM, ELG1 genotoxic inconclusive, FLuc counter 2.7µM, ELG1 DNA repair inconclusive (no result: SMN2 splice up)
O=C(NCc1ccc2c(c1)OCO2)C1CCN(S(=O)(=O)c2ccc(Br)s2)CC1	ELG1 DNA repair inconclusive
O=c1ccc2[n+]([O-])c3ccc(O)cc3oc-2c1	FLuc counter 15µM, ELG1 DNA repair inconclusive (no result: SMN2 splice up)
